In all, about 330,000 compounds went through this assay and about 5,800 (1.8%) were called active. For the sample, actives were picked, then their nearest neighbours and some compounds at random. A number with no mark means an inactive call.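 How the source made its calls: active means inhibition above about 50% at the single tested dose (limit read from the data); inactive means the rest.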
Molecular target: Sentrin-specific protease 6 (Homo sapiens) (UniProt Q9GZR1)
Assay: SENP6 protease inhibitors, primary screen, biochemical, luminescence, uHTS (AID 2599);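 further: plate controls were DMSO wells with enzyme for no effect and DMSO wells lacking enzyme for full effect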
Conditions: Recombinant SENP6 catalytic domain, aminoluciferin luminescence; at 10 µM; stronger effect = higher value

Sentrin-specific protease 6 (Homo sapiens), sequence (Q9GZR1 628-1112 limits assumed): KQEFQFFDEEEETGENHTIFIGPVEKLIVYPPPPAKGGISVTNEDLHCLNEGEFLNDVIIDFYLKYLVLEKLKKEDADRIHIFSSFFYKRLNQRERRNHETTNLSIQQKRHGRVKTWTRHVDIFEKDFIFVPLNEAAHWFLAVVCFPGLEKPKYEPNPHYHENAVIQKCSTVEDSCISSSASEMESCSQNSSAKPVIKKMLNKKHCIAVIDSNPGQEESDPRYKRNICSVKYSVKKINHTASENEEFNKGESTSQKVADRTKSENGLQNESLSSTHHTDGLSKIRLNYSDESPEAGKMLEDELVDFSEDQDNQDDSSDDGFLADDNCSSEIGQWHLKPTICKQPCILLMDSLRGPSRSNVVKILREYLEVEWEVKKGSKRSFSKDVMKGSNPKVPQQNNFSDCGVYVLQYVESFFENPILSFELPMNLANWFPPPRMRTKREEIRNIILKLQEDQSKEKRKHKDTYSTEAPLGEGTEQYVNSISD

For `COc1cc(Cn2c(N)c(C(=O)NCc3ccco3)c3nc4ccccc4nc32)cc(OC)c1OC`, the inhibition was 83.6% (active).
`O=C(Nc1cccc2ccccc12)N1CCC2(CC1)OCCO2` was tested, and the inhibition was 63.7% (active).
With `C/C(=N/O)c1ccc2ccc3ccccc3c2c1` the inhibition was 53.8% (active).

First: CCOC(=O)c1c(N)n(Cc2ccccc2)c2nc3ccccc3nc12
Second: CCOC(=O)c1c(N)n(CCN2CCOCC2)c2nc3ccccc3nc12
The inhibition of the first is higher: 29.7% for the first, -28.7% for the second.

Going from `CC[N+](CC)(CC)CCCCCCCCCC[N+](CC)(CC)CC` to `CCCCCCCCCCCCn1ccc(=N)cc1`, the inhibition falls from -14.6% to -35.7%.

First: O=C(c1cc(-c2ccncc2)nc2ccccc12)N1CCC2(CC1)OCCO2
Second: COc1ccc(NC(=O)N2CCC3(CC2)OCCO3)c(OC)c1
The inhibition of the first is higher: 5.91% for the first, -19.7% for the second.

Compared with `Cc1cc2ccccn2c1C(C[N+](=O)[O-])c1c(F)cccc1Cl` (stereo not given), `O=[N+]([O-])c1cnc2ccc3ccccc3c2c1` is higher in inhibition: -24.7% for the first, -4.31% for the second.

Compared with `C/C(CCc1c[nH]c2ccccc12)=N\O`, `O=C(NC(=S)N1C[C@H]2C[C@H](C1)c1cccc(=O)n1C2)c1ccc(F)cc1` is higher in inhibition: -0.527% for the first, 0.817% for the second.

First: CC(=O)N1CN2CN(C(C)=O)CC(C(=O)c3ccc(Br)cc3)(C2)C1
Second: O=c1[nH]c(=O)n(-c2ccc(F)cc2)c(O)c1C=NCCN1CCCCC1
The inhibition of the first is lower: -9.66% for the first, -0.13% for the second.

Reference: PubChem BioAssay AID2599 (Sanford-Burnham Center for Chemical Genomics, 2010)
